Holding throughout (assay): DAPPL (digital affinity profiling via proximity ligation, sequencing); 10 mM Tris-HCl pH 7.5, 50 mM NaCl, 1 mM DTT, 4% glycerol, room temperature, 30 min; GST-TFs on glutathione beads, 16-mer random dsDNA library, 0.1% formaldehyde crosslink after washing; high values mean tight binding
The target of one test is T1, FEV (Homo sapiens, UniProt Q99581 1-238).
T1 sequence: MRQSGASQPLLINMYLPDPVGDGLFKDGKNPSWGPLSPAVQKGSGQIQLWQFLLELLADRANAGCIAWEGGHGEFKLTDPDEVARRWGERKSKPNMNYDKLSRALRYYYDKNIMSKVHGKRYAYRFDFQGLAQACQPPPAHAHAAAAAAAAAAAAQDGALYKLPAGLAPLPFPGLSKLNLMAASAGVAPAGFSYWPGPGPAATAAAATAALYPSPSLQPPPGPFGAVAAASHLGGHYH
Particulars: protein: recombinant; tags: N-terminal GST; dsDNA, one strand shown. The procedure, abridged:
(§1)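 Pools were built from human transcription factors expressed in yeast as GST fusions, captured on glutathione beads and DNA-barcoded, along with a tag-only sample. Incubation with 200 nmole of a 16-mer random double-stranded DNA library lasted 30 min at room temperature in Tris/NaCl/DTT/glycerol buffer, and was followed by washing, 0.1% formaldehyde crosslinking, proximity ligation, PCR amplification and Illumina NextSeq500 sequencing. Binding signal is the quotient of each hexamer's read frequency for a factor and its frequency for the tag-only sample.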

The target of a further test is ETV5 (Homo sapiens, UniProt P41161 1-510). Particulars: protein: recombinant; tags: N-terminal GST; dsDNA, one strand shown. The procedure, abridged: as §1
The target in a further test is HSF1 (Homo sapiens, UniProt Q00613 1-529). Particulars: protein: recombinant; tags: N-terminal GST; chain copies: 3; dsDNA, one strand shown. The procedure, abridged:
as §1

The next test has as its target T2, SPIC (Homo sapiens, UniProt Q8N5J4 1-248).
T2 sequence: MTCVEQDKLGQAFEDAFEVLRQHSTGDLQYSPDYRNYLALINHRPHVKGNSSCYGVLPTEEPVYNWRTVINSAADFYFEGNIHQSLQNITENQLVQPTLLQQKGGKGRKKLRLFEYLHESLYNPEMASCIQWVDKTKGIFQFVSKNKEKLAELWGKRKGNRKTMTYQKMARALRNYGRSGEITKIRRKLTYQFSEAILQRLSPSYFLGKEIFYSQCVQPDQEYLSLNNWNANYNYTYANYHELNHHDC
Particulars: protein: recombinant; tags: N-terminal GST; dsDNA, one strand shown. The procedure, abridged:
as §1

The target of another test is ELF4 (Homo sapiens, UniProt Q99607 1-663). To be noted: protein: recombinant; tags: N-terminal GST; dsDNA, one strand shown. The procedure, abridged:
as §1

A further test concerns the target T3, ELK4 (Homo sapiens, UniProt P28324-2 1-405).
T3 sequence: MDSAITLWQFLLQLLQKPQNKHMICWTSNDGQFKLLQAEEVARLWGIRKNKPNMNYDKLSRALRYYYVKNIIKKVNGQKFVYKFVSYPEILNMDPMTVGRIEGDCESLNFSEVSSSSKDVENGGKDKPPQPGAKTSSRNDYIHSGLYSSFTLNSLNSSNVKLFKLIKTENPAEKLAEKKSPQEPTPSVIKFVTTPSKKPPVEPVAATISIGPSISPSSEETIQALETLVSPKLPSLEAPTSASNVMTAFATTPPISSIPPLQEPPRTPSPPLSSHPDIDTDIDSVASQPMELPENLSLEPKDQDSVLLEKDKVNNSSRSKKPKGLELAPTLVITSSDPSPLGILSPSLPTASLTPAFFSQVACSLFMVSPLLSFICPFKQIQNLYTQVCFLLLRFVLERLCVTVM
To be noted: protein: recombinant; tags: N-terminal GST; dsDNA, one strand shown. Summed up:
as §1

The next test concerns the target T4, ETV2 (Homo sapiens, UniProt O00321 1-342).
T4 sequence: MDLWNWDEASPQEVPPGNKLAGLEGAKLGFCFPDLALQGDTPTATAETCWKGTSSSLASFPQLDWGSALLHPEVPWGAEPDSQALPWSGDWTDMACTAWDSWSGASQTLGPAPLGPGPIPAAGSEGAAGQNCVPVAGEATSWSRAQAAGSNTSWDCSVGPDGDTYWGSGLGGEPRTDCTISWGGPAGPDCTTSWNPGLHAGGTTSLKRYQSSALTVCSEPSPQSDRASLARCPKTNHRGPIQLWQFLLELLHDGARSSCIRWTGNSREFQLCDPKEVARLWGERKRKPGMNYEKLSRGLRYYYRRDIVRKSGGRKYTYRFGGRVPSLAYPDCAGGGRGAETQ
To be noted: protein: recombinant; tags: N-terminal GST; dsDNA, one strand shown. Summed up: as §1

For another test, the target named is T5, ELF3 (Homo sapiens, UniProt P78545 1-371).
T5 sequence: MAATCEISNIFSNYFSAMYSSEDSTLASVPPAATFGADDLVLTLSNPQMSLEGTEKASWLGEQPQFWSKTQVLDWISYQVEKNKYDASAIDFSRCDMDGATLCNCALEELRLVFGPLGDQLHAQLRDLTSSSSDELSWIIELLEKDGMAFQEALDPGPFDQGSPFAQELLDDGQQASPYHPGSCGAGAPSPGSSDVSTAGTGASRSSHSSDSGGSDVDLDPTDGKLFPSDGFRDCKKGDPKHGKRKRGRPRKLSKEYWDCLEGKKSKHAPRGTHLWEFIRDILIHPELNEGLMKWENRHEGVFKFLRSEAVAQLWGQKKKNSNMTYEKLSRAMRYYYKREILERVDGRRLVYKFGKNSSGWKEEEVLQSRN
To be noted: protein: recombinant; tags: N-terminal GST; dsDNA, one strand shown. Summed up: as §1

A further test deals with CRX (Homo sapiens, UniProt O43186 1-299). To be noted: protein: recombinant; tags: N-terminal GST; dsDNA, one strand shown. The procedure, abridged: as §1
The next test deals with ETV1 (Homo sapiens, UniProt P50549 1-477). To be noted: protein: recombinant; tags: N-terminal GST; dsDNA, one strand shown. The procedure, abridged: as §1
A further test has as its target T6, ERF (Homo sapiens, UniProt P50548 1-548).
T6 sequence: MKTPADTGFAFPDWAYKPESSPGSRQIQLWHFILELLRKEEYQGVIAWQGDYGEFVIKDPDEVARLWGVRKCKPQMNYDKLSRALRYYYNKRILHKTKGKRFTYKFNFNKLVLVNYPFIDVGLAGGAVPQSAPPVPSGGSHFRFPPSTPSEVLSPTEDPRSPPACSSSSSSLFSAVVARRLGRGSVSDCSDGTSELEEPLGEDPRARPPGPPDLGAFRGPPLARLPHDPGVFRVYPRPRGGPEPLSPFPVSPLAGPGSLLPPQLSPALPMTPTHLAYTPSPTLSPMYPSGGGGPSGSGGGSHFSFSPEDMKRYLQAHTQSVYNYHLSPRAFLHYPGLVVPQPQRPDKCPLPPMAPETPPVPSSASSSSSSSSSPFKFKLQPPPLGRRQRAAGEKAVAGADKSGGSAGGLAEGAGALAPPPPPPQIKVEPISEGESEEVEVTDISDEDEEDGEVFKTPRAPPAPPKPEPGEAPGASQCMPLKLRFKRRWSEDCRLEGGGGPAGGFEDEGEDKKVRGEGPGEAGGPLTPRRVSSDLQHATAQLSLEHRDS
To be noted: protein: recombinant; tags: N-terminal GST; dsDNA, one strand shown. The procedure, abridged:
as §1

In a further test the target is T7, ETV3L (Homo sapiens, UniProt Q6ZN32 1-361).
T7 sequence: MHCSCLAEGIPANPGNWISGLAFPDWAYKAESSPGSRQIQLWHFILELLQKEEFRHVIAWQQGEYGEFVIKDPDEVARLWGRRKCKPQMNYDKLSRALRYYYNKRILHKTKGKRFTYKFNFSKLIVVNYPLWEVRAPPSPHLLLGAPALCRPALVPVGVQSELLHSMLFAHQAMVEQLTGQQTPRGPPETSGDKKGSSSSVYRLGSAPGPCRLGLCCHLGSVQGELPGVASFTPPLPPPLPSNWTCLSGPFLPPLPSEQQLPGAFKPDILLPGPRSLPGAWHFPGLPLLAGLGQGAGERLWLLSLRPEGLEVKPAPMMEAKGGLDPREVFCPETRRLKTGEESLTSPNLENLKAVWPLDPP
Particulars: protein: recombinant; tags: N-terminal GST; dsDNA, one strand shown. The procedure, abridged:
as §1

A further test deals with T8, ETS2 (Homo sapiens, UniProt P15036 1-469).
T8 sequence: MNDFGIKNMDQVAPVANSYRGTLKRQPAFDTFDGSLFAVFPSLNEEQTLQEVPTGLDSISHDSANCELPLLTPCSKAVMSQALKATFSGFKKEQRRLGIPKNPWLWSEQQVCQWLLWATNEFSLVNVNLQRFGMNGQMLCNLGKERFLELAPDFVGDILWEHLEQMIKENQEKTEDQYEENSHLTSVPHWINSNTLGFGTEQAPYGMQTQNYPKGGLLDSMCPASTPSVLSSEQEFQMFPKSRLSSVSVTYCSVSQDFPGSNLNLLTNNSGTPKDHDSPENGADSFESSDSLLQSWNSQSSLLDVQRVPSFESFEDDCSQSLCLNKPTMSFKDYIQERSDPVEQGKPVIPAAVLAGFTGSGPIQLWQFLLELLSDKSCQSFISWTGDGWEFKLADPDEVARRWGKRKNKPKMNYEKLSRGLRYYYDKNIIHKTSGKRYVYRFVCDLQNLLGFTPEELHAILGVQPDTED
Particulars: protein: recombinant; tags: N-terminal GST; dsDNA, one strand shown. Summed up: as §1

The target of the next test is T9, SPDEF (Homo sapiens, UniProt O95238 1-335).
T9 sequence: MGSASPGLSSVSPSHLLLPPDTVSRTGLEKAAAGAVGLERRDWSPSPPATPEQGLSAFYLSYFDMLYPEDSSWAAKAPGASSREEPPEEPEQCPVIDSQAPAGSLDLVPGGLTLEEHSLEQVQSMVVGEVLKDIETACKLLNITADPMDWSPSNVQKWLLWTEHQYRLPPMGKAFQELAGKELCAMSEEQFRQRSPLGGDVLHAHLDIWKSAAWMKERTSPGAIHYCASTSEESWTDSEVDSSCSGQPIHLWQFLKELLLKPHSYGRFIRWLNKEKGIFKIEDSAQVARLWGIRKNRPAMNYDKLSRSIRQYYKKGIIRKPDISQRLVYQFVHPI
To be noted: protein: recombinant; tags: N-terminal GST; dsDNA, one strand shown. Summed up:
as §1

A further test concerns the target T10, ETV7 (Homo sapiens, UniProt Q9Y603 1-341).
T10 sequence: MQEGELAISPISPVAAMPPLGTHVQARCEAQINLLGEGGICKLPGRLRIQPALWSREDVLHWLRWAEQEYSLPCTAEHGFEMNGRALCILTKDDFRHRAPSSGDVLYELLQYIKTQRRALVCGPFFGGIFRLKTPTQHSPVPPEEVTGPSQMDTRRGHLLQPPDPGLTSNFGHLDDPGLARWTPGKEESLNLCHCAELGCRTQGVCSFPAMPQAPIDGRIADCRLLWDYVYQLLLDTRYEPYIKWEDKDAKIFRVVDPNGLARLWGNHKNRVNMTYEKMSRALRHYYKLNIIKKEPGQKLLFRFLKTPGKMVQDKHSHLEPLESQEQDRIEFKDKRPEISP
Particulars: protein: recombinant; tags: N-terminal GST; dsDNA, one strand shown. Summed up: as §1

In another test the target is T11, ELF5 (Homo sapiens, UniProt Q9UKW6-2 1-255).
T11 sequence: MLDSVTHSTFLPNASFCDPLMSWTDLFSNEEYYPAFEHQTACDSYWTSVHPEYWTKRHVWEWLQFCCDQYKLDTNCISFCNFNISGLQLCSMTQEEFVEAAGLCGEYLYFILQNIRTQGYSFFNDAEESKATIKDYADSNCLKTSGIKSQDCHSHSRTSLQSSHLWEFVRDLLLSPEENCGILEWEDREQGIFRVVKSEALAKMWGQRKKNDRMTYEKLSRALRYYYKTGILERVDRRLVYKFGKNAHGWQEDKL
Particulars: protein: recombinant; tags: N-terminal GST; dsDNA, one strand shown. Summed up: as §1

A further test has as its target T12, ETV3 (Homo sapiens, UniProt P41162-2 1-143).
T12 sequence: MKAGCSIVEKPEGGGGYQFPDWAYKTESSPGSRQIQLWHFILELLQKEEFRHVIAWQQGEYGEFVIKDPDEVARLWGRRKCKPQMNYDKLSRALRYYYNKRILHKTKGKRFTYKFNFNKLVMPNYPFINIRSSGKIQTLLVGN
To be noted: protein: recombinant; tags: N-terminal GST; dsDNA, one strand shown. Summed up:
as §1

A further test concerns the target ETV6 (Homo sapiens, UniProt P41212 1-452). Particulars: protein: recombinant; tags: N-terminal GST; dsDNA, one strand shown. The procedure, abridged:
as §1

Chain of ETV1 (P50549 whole entry): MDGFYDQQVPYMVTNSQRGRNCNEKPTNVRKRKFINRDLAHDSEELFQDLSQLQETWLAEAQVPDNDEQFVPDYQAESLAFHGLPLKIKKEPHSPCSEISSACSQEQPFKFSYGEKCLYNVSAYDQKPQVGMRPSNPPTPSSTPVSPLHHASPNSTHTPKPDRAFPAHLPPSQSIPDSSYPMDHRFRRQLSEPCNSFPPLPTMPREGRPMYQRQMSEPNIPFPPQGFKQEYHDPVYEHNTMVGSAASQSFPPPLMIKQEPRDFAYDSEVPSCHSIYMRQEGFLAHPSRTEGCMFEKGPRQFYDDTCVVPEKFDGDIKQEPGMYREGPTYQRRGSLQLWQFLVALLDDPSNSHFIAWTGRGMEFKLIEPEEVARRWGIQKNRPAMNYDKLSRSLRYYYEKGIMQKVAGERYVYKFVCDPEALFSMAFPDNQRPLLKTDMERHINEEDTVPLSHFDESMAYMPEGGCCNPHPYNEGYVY
Chain of ETV5 (P41161 whole entry): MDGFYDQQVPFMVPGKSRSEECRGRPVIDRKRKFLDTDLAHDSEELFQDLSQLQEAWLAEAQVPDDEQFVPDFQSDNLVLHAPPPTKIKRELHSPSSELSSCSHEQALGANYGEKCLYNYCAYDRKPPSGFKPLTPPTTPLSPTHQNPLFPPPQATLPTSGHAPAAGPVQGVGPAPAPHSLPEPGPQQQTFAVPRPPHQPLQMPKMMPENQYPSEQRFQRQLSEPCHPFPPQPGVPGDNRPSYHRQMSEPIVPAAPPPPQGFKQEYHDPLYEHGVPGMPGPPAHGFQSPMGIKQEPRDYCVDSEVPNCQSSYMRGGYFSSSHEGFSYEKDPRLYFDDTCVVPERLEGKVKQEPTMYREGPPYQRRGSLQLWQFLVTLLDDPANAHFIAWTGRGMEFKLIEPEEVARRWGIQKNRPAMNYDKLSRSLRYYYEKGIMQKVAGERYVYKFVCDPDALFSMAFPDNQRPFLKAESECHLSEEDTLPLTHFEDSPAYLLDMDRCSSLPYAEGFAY
Chain of ELF4 (Q99607 whole entry): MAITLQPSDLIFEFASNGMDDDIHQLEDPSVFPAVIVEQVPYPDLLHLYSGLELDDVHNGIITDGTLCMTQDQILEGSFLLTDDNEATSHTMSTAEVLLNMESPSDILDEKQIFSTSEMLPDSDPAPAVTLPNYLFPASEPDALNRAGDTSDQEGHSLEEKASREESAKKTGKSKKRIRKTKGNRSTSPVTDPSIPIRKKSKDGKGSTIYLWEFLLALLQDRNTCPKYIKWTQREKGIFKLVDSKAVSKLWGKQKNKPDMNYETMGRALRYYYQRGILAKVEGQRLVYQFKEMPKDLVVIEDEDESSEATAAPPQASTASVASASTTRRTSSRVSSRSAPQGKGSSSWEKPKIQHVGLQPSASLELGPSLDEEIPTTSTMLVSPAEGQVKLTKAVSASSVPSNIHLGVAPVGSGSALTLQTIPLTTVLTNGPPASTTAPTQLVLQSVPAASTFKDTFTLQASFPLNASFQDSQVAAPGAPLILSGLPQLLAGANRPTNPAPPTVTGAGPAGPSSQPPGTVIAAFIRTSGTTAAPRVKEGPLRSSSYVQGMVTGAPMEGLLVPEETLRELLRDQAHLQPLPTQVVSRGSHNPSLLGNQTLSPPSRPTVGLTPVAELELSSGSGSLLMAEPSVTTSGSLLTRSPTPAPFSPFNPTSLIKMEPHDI
Chain of HSF1 (Q00613 whole entry): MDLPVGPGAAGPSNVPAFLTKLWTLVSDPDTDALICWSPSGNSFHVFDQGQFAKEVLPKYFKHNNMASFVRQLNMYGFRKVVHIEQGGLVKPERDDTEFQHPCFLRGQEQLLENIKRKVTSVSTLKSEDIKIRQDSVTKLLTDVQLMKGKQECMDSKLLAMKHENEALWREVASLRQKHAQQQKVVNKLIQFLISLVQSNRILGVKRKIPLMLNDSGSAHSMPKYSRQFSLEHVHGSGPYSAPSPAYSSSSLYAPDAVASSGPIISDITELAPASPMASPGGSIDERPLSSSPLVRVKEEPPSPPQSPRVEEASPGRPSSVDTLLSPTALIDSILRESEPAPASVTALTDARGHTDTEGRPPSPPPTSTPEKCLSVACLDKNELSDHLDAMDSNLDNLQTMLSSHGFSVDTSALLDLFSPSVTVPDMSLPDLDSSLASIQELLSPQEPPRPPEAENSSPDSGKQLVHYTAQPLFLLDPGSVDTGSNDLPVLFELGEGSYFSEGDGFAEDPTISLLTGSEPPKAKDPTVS
Chain of CRX (O43186 whole entry): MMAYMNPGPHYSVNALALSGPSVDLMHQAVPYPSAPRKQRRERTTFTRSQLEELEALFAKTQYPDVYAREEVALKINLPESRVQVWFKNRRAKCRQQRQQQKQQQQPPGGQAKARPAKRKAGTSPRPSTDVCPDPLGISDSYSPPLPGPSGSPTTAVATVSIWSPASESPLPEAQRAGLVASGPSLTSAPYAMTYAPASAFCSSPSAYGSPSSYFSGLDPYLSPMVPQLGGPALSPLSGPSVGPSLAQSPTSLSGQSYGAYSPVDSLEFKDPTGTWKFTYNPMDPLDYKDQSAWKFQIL
Chain of ETV6 (P41212 whole entry): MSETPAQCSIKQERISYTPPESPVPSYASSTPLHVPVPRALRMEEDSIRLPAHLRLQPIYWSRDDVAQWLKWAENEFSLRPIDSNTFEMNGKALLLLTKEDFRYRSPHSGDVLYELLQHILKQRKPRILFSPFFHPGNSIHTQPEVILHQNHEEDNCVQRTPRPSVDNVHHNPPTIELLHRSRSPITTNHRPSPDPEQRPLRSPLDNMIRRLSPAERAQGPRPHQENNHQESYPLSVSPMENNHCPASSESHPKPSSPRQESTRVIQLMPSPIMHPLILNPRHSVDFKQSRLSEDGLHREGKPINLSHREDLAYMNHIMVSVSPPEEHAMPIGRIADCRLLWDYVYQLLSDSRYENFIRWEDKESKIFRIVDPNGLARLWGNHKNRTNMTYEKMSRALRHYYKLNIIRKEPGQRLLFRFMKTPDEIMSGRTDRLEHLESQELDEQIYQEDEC

With CTTGCT, the binding signal is 1.25 fold enrichment (6-mer frequency, TF over GST control) with FEV; 1.39 fold enrichment (6-mer frequency, TF over GST control) in the test with ETV5; 1.24 fold enrichment (6-mer frequency, TF over GST control) with HSF1; 1.52 fold enrichment (6-mer frequency, TF over GST control) with SPIC; 1.35 fold enrichment (6-mer frequency, TF over GST control) in the test with ELF4; 1.34 fold enrichment (6-mer frequency, TF over GST control) with ELK4. In addition, the binding signal with ETV2 is 1.58 fold enrichment (6-mer frequency, TF over GST control); with ELF3 it was 1.52 fold enrichment (6-mer frequency, TF over GST control); in the test with CRX, 1.18 fold enrichment (6-mer frequency, TF over GST control); in the test with ETV1 it was 1.36 fold enrichment (6-mer frequency, TF over GST control); in the test with ERF, 1.36 fold enrichment (6-mer frequency, TF over GST control); in the test with ETV3L it was 1.37 fold enrichment (6-mer frequency, TF over GST control). Moreover, the binding signal with ETS2 is 1.21 fold enrichment (6-mer frequency, TF over GST control); with SPDEF it was 1.23 fold enrichment (6-mer frequency, TF over GST control); with ETV7, 1.52 fold enrichment (6-mer frequency, TF over GST control); with ELF5 it was 1.27 fold enrichment (6-mer frequency, TF over GST control); with ETV3, 1.33 fold enrichment (6-mer frequency, TF over GST control); with ETV6, 1.36 fold enrichment (6-mer frequency, TF over GST control).

The values are drawn from PMC7862700, “An all-to-all approach to the identification of sequence-specific readers for epigenetic DNA modifications on cytosine”.
